Data as given in PubChem BioAssay (NCI).
About 79,000 compounds went through this panel and 15% of them were active in at least one assay; those are over-represented in the sample as a whole. Active and inactive are the calls of the source. Cut-off read from the data, not from the text of the source: active = growth inhibition above about 70%; inactive = the rest.

Assays:
[1] = NCI Yeast Anticancer Drug Screen. Data for the rad52 strain (AID 147);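 note: 0% = growth of vehicle-treated control cultures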; conditions: S. cerevisiae rad52 mutant growth inhibition, active compounds read high
How it was run: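 Screen used a yeast mutant impaired in DNA repair. After compound exposure, growth was measured. Values reflect inhibition compared with vehicle-treated cells.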

[2] = NCI Yeast Anticancer Drug Screen. Data for the wt1 strain (AID 149);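 note: 0% = growth of vehicle-treated wt1 cultures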; conditions: S. cerevisiae wt1 strain (SPY 50644) growth inhibition, active compounds read high
How it was run: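 Vehicle-normalised growth inhibition; strain wt1; compound exposure.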

[3] = NCI Yeast Anticancer Drug Screen. Data for the rad50EPP+ strain (AID 151);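 note: 0% = growth of vehicle-treated control cultures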; conditions: S. cerevisiae rad50 mutant strain, active compounds read high
How it was run: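 Exposing the rad50EPP+ strain to each compound, growth was compared with vehicle-only cultures to give inhibition.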

[4] = NCI Yeast Anticancer Drug Screen. Data for the mgt1 strain (AID 153); conditions: S. cerevisiae mgt1 mutant growth inhibition, active compounds read high
How it was run: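 Genetically defined yeast (mgt1) treated with compound; inhibition of growth expressed against vehicle-treated controls.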

[5] = NCI Yeast Anticancer Drug Screen. Data for the rad50 strain (AID 155);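 note: 0% = growth of vehicle-only cultures of the same strain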; conditions: S. cerevisiae rad50 strain growth inhibition, active compounds read high
How it was run: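 A DNA repair-deficient yeast mutant serves as the test organism; compound-induced growth inhibition is calculated against vehicle-treated cells.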

[6] = NCI Yeast Anticancer Drug Screen. Data for the mec2-1 strain (AID 157); conditions: S. cerevisiae mec2-1 strain, active compounds read high
How it was run: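 Readout is yeast growth inhibition, normalised to vehicle-treated controls, in the mec2-1 strain exposed to compound.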

[7] = NCI Yeast Anticancer Drug Screen. Data for the rad14 strain (AID 159);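 note: 0% = growth of vehicle-treated control cultures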; conditions: S. cerevisiae rad14 strain growth inhibition, active compounds read high
How it was run: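 Vehicle-treated cultures served as the baseline for growth inhibition of a DNA repair-mutant yeast strain exposed to each compound.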

[8] = NCI Yeast Anticancer Drug Screen. Data for the sgs1 mgt1 strain (AID 161);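 note: 0% = growth of cultures given vehicle only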; conditions: S. cerevisiae sgs1 mgt1 strain, active compounds read high
How it was run: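 Yeast cells carrying a defined DNA-repair defect were exposed to test compounds. Growth inhibition was measured relative to vehicle-treated controls.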

[9] = NCI Yeast Anticancer Drug Screen. Data for the CLN2oe strain (AID 163);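 note: 0% = growth of vehicle-only control cultures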; conditions: S. cerevisiae CLN2oe strain, active compounds read high
How it was run: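 Values reflect how much compound exposure reduced yeast growth, referenced to vehicle-exposed cells. Assay organism is a strain with a defined genetic change affecting cell-cycle control.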

[10] = NCI Yeast Anticancer Drug Screen. Data for the cln2 rad14 strain (AID 165);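 note: 0% = growth equal to vehicle treated cultures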; conditions: S. cerevisiae cln2 rad14 strain, active compounds read high
How it was run: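 Relative to vehicle controls, growth inhibition of compound-treated cln2 rad14 yeast was recorded.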

[11] = NCI Yeast Anticancer Drug Screen. Data for the bub3 strain (AID 167); conditions: S. cerevisiae bub3 mutant strain, active compounds read high
How it was run: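 Inhibition values come from growth of compound-treated mutant yeast normalised to vehicle-treated controls.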

[12] = NCI Yeast Anticancer Drug Screen. Data for the wt2 strain (AID 169);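 note: 0% = growth of vehicle-treated yeast cultures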; conditions: S. cerevisiae wt2 strain growth inhibition, active compounds read high
How it was run: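 Values express reduction in yeast growth under compound treatment, referenced to vehicle-treated cells.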

[13] = NCI Yeast Anticancer Drug Screen. Data for the mlh1 strain (AID 171);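 note: 0% = growth of vehicle-treated control cultures of the same strain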; conditions: S. cerevisiae mlh1 strain growth inhibition, active compounds read high
How it was run: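 Steps: expose the defined-mutant yeast strain to compound; expose a parallel culture to vehicle; measure growth; express compound effect as inhibition relative to the vehicle culture.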

[14] = NCI Yeast Anticancer Drug Screen. Data for the sgs1 strain (AID 173);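 note: 0% = growth of vehicle-only control cultures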; conditions: S. cerevisiae sgs1 mutant, active compounds read high
How it was run: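 Treat defined-mutant yeast with compound; measure growth; calculate inhibition relative to vehicle-treated cells.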

[15] = NCI Yeast Anticancer Drug Screen. Data for the mlh1 rad18 strain (AID 175); conditions: S. cerevisiae mlh1 rad18 strain growth inhibition, active compounds read high
How it was run: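 Test agents were incubated with a yeast strain of defined genotype (DNA damage repair defect). Inhibition of growth was derived by comparison with vehicle-exposed cultures.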

[16] = NCI Yeast Anticancer Drug Screen. Data for the rad18 strain (AID 177); conditions: S. cerevisiae rad18 mutant growth inhibition, active compounds read high
How it was run: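 A genetically defined yeast mutant impaired in DNA damage repair was treated with test compounds, then its growth was measured against cultures receiving vehicle alone.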

[17] = at 5.0 µM (retest, dose inferred, filed as 0.5)
[18] = at 50.0 µM (retest, dose inferred, filed as 5.0)

Measured: growth inhibition

O=C(NNc1ccccc1)C(CCCCNS(=O)(=O)Cc1ccccc1)NS(=O)(=O)Cc1ccccc1 (stereo unspecified)
active: [1]; at 100.0 µM 72% | [5]; at 100.0 µM 85% | [11]; at 33.0 µM 87% | [11]; [18] 86% | [15]; at 50.0 µM 75.2% | [16]; at 33.0 µM 90%
inactive: [1]; at 1.2 µM 3% | [1]; at 3.7 µM 9% | [1]; at 11.0 µM 29% | [1]; at 33.0 µM 46% | [2]; at 1.2 µM 4% | [2]; at 3.7 µM 9% | [2]; at 11.0 µM 26% | [2]; at 33.0 µM 44% | [2]; at 100.0 µM 54% | [3]; at 1.2 µM 3% | [3]; at 3.7 µM 10% | [3]; at 11.0 µM 25% | [3]; at 33.0 µM 55% | [3]; at 100.0 µM 68% | [4]; at 1.2 µM 0% | [4]; at 3.7 µM 11% | [4]; at 11.0 µM 13% | [4]; at 33.0 µM 18% | [4]; at 100.0 µM 18% | [5]; at 1.2 µM 5% | [5]; at 3.7 µM 10% | [5]; [17] 18% | [5]; at 11.0 µM 36% | [5]; at 33.0 µM 56% | [5]; [18] 53% | [5]; at 50.0 µM 51.2% | [6]; at 1.2 µM -2% | [6]; at 3.7 µM 8% | [6]; [17] 5% | [6]; at 11.0 µM 25% | [6]; at 33.0 µM 48% | [6]; [18] 34% | [6]; at 50.0 µM 26.4% | [6]; at 100.0 µM 39% | [7]; at 1.2 µM 0% | [7]; at 3.7 µM 1% | [7]; at 11.0 µM 3% | [7]; at 33.0 µM 13% | [7]; at 100.0 µM 18% | [8]; [17] 10% | [8]; [18] 54% | [8]; at 50.0 µM 51.5% | [9]; at 1.2 µM 1% | [9]; at 3.7 µM 6% | [9]; at 11.0 µM 31% | [9]; at 33.0 µM 51% | [9]; at 100.0 µM 44% | [10]; [17] 5% | [10]; [18] 46% | [10]; at 50.0 µM 14.8% | [11]; at 1.2 µM 1% | [11]; at 3.7 µM 3% | [11]; [17] 11% | [11]; at 11.0 µM 44% | [11]; at 50.0 µM 53.6% | [11]; at 100.0 µM 47% | [12]; at 1.2 µM 2% | [12]; at 3.7 µM 6% | [12]; at 11.0 µM 22% | [12]; at 33.0 µM 28% | [12]; at 100.0 µM 51% | [13]; at 1.2 µM 1% | [13]; at 3.7 µM 1% | [13]; at 11.0 µM 11% | [13]; at 33.0 µM 32% | [13]; at 100.0 µM 44% | [14]; at 1.2 µM 2% | [14]; at 3.7 µM 7% | [14]; at 11.0 µM 25% | [14]; at 33.0 µM 42% | [14]; at 100.0 µM 68% | [15]; [17] 14% | [15]; [18] 56% | [16]; at 1.2 µM 2% | [16]; at 3.7 µM 19% | [16]; at 11.0 µM 62% | [16]; at 100.0 µM 50%

O=C1c2ccccc2C(=O)c2sc(Nc3ccccc3Cl)nc21
inactive: [1]; at 1.2 µM -11% | [1]; at 3.7 µM 42% | [2]; at 1.2 µM -17% | [2]; at 3.7 µM 13% | [2]; at 11.0 µM 58% | [3]; at 1.2 µM -37% | [3]; at 3.7 µM 27% | [4]; at 1.2 µM -13% | [4]; at 3.7 µM 19% | [5]; at 1.2 µM -1% | [5]; at 3.7 µM 13% | [6]; at 1.2 µM -13% | [6]; at 3.7 µM 32% | [7]; at 1.2 µM -19% | [7]; at 3.7 µM 26% | [9]; at 1.2 µM 3% | [9]; at 3.7 µM 47% | [10]; [17] 57% | [11]; at 1.2 µM -4% | [11]; at 3.7 µM 54% | [12]; at 1.2 µM 1% | [13]; at 1.2 µM -30% | [13]; at 3.7 µM -6% | [14]; at 1.2 µM -6% | [14]; at 3.7 µM 16% | [16]; at 1.2 µM -14% | [16]; at 3.7 µM 25%
active: [1]; at 11.0 µM 90% | [1]; at 33.0 µM 99% | [1]; at 100.0 µM 98% | [2]; at 33.0 µM 99% | [2]; at 100.0 µM 98% | [3]; at 11.0 µM 94% | [3]; at 33.0 µM 99% | [3]; at 100.0 µM 98% | [4]; at 11.0 µM 96% | [4]; at 33.0 µM 99% | [4]; at 100.0 µM 98% | [5]; [17] 87% | [5]; at 11.0 µM 78% | [5]; at 33.0 µM 98% | [5]; [18] 99% | [5]; at 50.0 µM 89.6% | [5]; at 100.0 µM 96% | [6]; [17] 97% | [6]; at 11.0 µM 99% | [6]; at 33.0 µM 99% | [6]; [18] 99% | [6]; at 50.0 µM 91.2% | [6]; at 100.0 µM 98% | [7]; at 11.0 µM 96% | [7]; at 33.0 µM 99% | [7]; at 100.0 µM 98% | [8]; [17] 100% | [8]; [18] 100% | [8]; at 50.0 µM 93.7% | [9]; at 11.0 µM 94% | [9]; at 33.0 µM 99% | [9]; at 100.0 µM 98% | [10]; [18] 99% | [10]; at 50.0 µM 91.3% | [11]; [17] 99% | [11]; at 11.0 µM 97% | [11]; at 33.0 µM 99% | [11]; [18] 99% | [11]; at 50.0 µM 90.1% | [11]; at 100.0 µM 97% | [12]; at 3.7 µM 77% | [12]; at 11.0 µM 99% | [12]; at 33.0 µM 99% | [12]; at 100.0 µM 98% | [13]; at 11.0 µM 94% | [13]; at 33.0 µM 99% | [13]; at 100.0 µM 97% | [14]; at 11.0 µM 82% | [14]; at 33.0 µM 99% | [14]; at 100.0 µM 97% | [15]; [17] 96% | [15]; [18] 99% | [15]; at 50.0 µM 85.8% | [16]; at 11.0 µM 83% | [16]; at 33.0 µM 99% | [16]; at 100.0 µM 97%
